Experimental data published in PubChem BioAssay (NCATS).
Results filed as inconclusive are left out. A call without a number means that no potency is given here. A number with no mark means an inactive call. Activity calls are given as the source filed them. Calls follow the shape of the dose curve; as a rule, active = well fitted cell-killing curve with a large enough effect; inconclusive = small, poorly fitted or top-dose-only effect, or effect the other way; inactive = no such curve, though single readings can be large or run the other way.

Experiment: Viability qHTS for spleen associated tyrosine kinase inhibitor (SYKi) naive MV4-11 cells (AID 1963823); also: nearly all actives have a fitted effect of over 40% in size
In short: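 SYK inhibitor-naive MV4-11 cells, 500 per well, exposed to compounds for 72 hr at 37 C, 5% CO2. Viability read as CellTiter-Glo luminescence after 10 min at room temperature.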
Potency is read from the fitted curve at half-maximal effect.

SMILES	Potency	viability (% of control)
NC(=O)c1ccc(F)c2c1C[C@@H](N(C1CCC1)C1CCC1)CO2	inactive	–
CCN(CC)CCCCNc1ncc2cc(-c3c(Cl)cccc3Cl)c(NC(=O)NC(C)(C)C)nc2n1	0.517 µM (active)	–
C=C1C(OC(C)=O)CCC2(C)CCC(C(C)(C)O)CC12 (stereo not drawn)	inactive	–
CC(=O)N[C@H]1[C@H](O[C@H]2CC[C@@]3(C)C(CC[C@]4(C)C3CC=C3C5CC(C)(C)CC[C@]5(C(=O)O)[C@H](O)C[C@]34C)C2(C)C)O[C@H](CO[C@@H]2OC[C@H](O)[C@H](O)[C@H]2O[C@@H]2OC[C@@H](O)[C@H](O)[C@H]2O)[C@@H](O)[C@@H]1O (stereo partly drawn)	–	83.2% [at 9.25 µM]
CC1(C)CC(=O)N(CCCCN2CCN(c3ncccn3)CC2)C(=O)C1	inactive	–
CC1=C[C@H]2[C@@H](CC1=O)[C@H](C)C[C@H](O)[C@H]2C(C)C	inactive	–
C[C@@H]1CC[C@@]23CC[C@]4(C)[C@@](C=CC5[C@@]6(C)CC[C@H](O)C(C)(C)C6CC[C@]54C)(OC2=O)C3[C@H]1C (stereo partly drawn)	inactive	–
C/C=C(/C)C(=O)OC1C2OC2C2(CO2)C2C3OC(=O)C(C)C3CCC12C (stereo not drawn)	inactive	–
C=C1C(=O)O[C@H]2C3=C(C)CCC[C@]3(C)C(=O)C[C@@H]12	1.3 µM (active)	–
O=S(c1cc(Cl)cc(Cl)c1O)c1cc(Cl)cc(Cl)c1O	inactive	–
COc1cccc2cc3c(c(O[C@@H]4O[C@H](CO[C@@H]5O[C@H](CO)[C@@H](O)[C@H](O)[C@H]5O)[C@@H](O)[C@H](O)[C@H]4O)c12)C(C)OC3=O (stereo partly drawn)	inactive	–
COc1cc([C@@H](O[C@@H]2O[C@H](CO)[C@@H](O)[C@H](O)[C@H]2O)[C@@H]2CO[C@H](c3ccc(O)c(OC)c3)[C@H]2CO)ccc1O	inactive	–
COc1ccc2c(c1)N1C(=O)C[C@@]34C=CC[N@+]5([O-])CC[C@H]2[C@H](CC3)[C@@]145	6.4 µM (active)	–
CC[C@@H]1C[C@]1(NC(=O)[C@@H]1C[C@@H]2CN1C(=O)[C@H](C(C)(C)C)NC(=O)OCC(C)(C)CCCCc1cccc3c1CN(C3)C(=O)O2)C(=O)NS(=O)(=O)C1CC1	20.6 µM (active)	–
OC[C@H]1O[C@@H](OCCc2ccc(O)cc2)[C@H](O[C@@H]2OC[C@](O)(CO)[C@H]2O)[C@@H](O)[C@@H]1O	inactive	–
CC(C)=CCC[C@](C)(O)[C@H]1CC[C@]2(C)[C@@H]1[C@H](O)CC1[C@@]3(C)CC[C@H](O)C(C)(C)[C@@H]3[C@@H](O[C@@H]3O[C@H](CO)[C@@H](O)[C@H](O)[C@H]3O[C@@H]3O[C@H](CO)[C@@H](O)[C@H](O)[C@H]3O)C[C@]12C (stereo partly drawn)	inactive	–
COc1ccccc1NC(=O)OCC1CCN(C(=O)OC(C)(C)C)CC1	inactive	–
C=C1[C@H](OC(C)=O)[C@H]2[C@@H](OC(C)=O)C(C)C[C@]2(OC(C)=O)C(=O)[C@H](C)/C=C/C(C)(C)C(=O)[C@H](OC(=O)C(C)C)[C@H]1OC(C)=O (stereo partly drawn)	inactive	–
COC(=O)Cn1nc(-c2cccc(OC)c2)c2ccccc21	inactive	–
C[C@@H]1O[C@@H](O[C@H]2[C@H](O)[C@@H](O)[C@H](OC[C@H]3O[C@@H](OC(=O)[C@]45CCC(C)(C)C[C@H]4C4=CCC6[C@@]7(C)CC[C@H](O[C@@H]8OC[C@H](O)[C@H](O[C@@H]9O[C@H](CO)[C@@H](O)[C@H](O)[C@H]9O)[C@H]8O)[C@@](C)(CO)C7CC[C@@]6(C)[C@]4(C)CC5)[C@H](O)[C@@H](O)[C@@H]3O)O[C@@H]2CO)[C@H](O)[C@H](O)[C@H]1O (stereo partly drawn)	–	98% [at 9.25 µM]
C/C=C(/C)C(=O)OC1C(OC(C)=O)C23C(O)OC4(CCC5C6(C)CCC(OC7OC(C(=O)O)C(O)C(OC8OC(CO)C(O)C(O)C8OC8OC(C)C(O)C(O)C8OC8OCC(O)C(O)C8O)C7OC7OC(CO)C(O)C(O)C7O)C(C)(C)C6CCC5(C)C4(C)CC2OC(C)=O)C3CC1(C)C (stereo not drawn)	–	43.2% [at 9.25 µM]
CCC(C)C(C(=O)O)N1Cc2c(OCC=C(C)C)c(C)c(OC)c(C(=O)O)c2C1=O (stereo not drawn)	inactive	–
COC(=O)[C@@]1(C)CC[C@]2(C(=O)O[C@@H]3O[C@H](CO)[C@@H](O)[C@H](O)[C@H]3O)CC[C@]3(C)C(=CCC4[C@@]5(C)CC[C@H](O[C@@H]6O[C@H](C(=O)O)[C@@H](O)[C@H](O)[C@H]6O)C(C)(C)C5CC[C@]43C)[C@@H]2C1 (stereo partly drawn)	–	68.6% [at 9.25 µM]
